# Out of some 16,000 compounds screened, about 5,700 (36%) were called active. Roughly 24% stayed inconclusive and do not appear here. The list shows a part of the results. Values without a mark were called inactive. The call rests on the fitted dose curve; in most records, active means well fitted curve in the direction sought with a large enough effect; inconclusive means small, poorly fitted or top-dose-only effect, or effect the other way; inactive means no such curve, though single readings can be large or run the other way. Square brackets hold non-standard residues; d marks the D form. Peptide text beside a SMILES is read from it. Ac5c = NC1(C(=O)O)CCCC1
# Biological target: Cytochrome P450 1A2 (Homo sapiens) (UniProt P05177)
# Test: Cytochrome panel assay with activity outcomes
# Conditions: recombinant CYP, pro-luciferin dealkylation, luminescence, p450-cyp1a2; series mostly up to 57.1 µM
# On the % scale 0 is the no-effect control and ±100 the full control effect.
# Chain of Cytochrome P450 1A2 (Homo sapiens) (P05177 whole entry, looked up): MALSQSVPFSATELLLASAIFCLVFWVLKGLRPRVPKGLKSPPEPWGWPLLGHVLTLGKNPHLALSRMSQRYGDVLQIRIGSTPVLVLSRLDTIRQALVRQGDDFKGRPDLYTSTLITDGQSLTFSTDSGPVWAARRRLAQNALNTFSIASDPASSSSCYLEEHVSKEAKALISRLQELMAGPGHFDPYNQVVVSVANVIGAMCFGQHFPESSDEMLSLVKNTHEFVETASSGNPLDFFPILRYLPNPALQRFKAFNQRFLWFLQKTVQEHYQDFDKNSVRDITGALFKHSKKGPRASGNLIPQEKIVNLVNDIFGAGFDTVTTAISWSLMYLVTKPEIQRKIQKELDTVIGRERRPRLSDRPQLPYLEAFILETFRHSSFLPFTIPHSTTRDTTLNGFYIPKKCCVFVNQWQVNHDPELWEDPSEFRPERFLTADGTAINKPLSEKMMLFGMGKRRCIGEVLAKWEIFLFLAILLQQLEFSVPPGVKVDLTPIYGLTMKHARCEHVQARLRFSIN
SMILES,AC50,"activity, negative = inhibition"
CS[C@@H](CC(=O)O)C(=O)O,–,6.13% [at 11.4 µM]
COc1ccccc1CNc1ncnc2ccc(-c3ccc4c(c3)OCO4)cc12,0.794 µM (active),–
N[C@@H](C(=O)O)c1ccc(C(=O)O)cc1,inactive,–
CC(C)=NO[C@@H](C)CN1CCCCc2nc(C)c(C)cc21,–,-10.5% [at 11.4 µM]
COc1ccc2c3c([nH]c2c1)[C@@H]1C[C@@H]2[C@@H](C[C@H](O)[C@H](OC)[C@H]2C(=O)O)CN1CC3,–,-3.07% [at 25.6 µM]
COc1ccc(C(=O)N/C(=C/c2cccs2)C(=O)NCCCn2ccnc2)cc1OC,inactive,–
C[C@@]12CCC(=O)C=C1CC[C@H]1[C@H]3CC[C@](O)(C(=O)CO)[C@]3(C)CC(=O)[C@@H]12,inactive,–
COC(=O)c1sccc1-c1ccc(C(=O)Nc2cccc(Cl)c2)o1,1.41 µM (active),–
Nc1ccc(N2C(=O)c3ccccc3C2=O)c(Cl)c1,inactive,–
O=C(Cn1nnc(-c2ccccc2)n1)OCc1ccccc1,1.78 µM (active),–
Cc1cc(C)c2c(SCc3ccc(Cl)cc3Cl)nc(N)nc2n1,3.16 µM (active),–
CC(=O)NC1=NC(=O)C(C)S1 (stereo unspecified),inactive,–
CCCCCCN1Cc2ccccc2C1,12.6 µM (active),–
CC[C@H](CO)NCCN[C@@H](CC)CO,inactive,–
CCOC(=O)c1ccc(N2C(=O)CC(Nc3ccc(CCO)cc3)C2=O)cc1 (stereo unspecified),inactive,–
Cc1ccc2[nH]c3c(N4CCc5ccccc5C4)ncnc3c2c1,1.58 µM (active),–
CC(C)c1ccc(CNc2cc(N3CCCC3)ccc2[N+](=O)[O-])cc1,3.16 µM (active),–
COc1ccc(C(=O)N2CCC3(CC2)CCN(C(c2ccccc2)c2ccccc2)CC3)cc1,inactive,–
O=C1C2C3c4ccccc4C(c4ccccc43)C2C(=O)N1c1nc(-c2ccccc2)cs1 (stereo unspecified),inactive,–
NC(=O)c1nn(-c2ccccc2)c(=O)cc1O,inactive,–
CN(C)S(=O)(=O)Oc1ccsc1C(=O)Nc1cccc(Cl)c1,1.41 µM (active),–
COc1ccc(O)c(/C=N/NC(=O)c2ccc(OCc3cccc(Br)c3)cc2)c1,11.2 µM (active),–
CCCCNC(=S)NNC(=O)c1sccc1C,14.1 µM (active),–
CCn1c(=O)cc(SCC(=O)Nc2cc(OC)c(OC)c(OC)c2)c2ccccc21,inactive,–
CC(=O)Oc1cc(C(C)C)c(OCCN(C)C)cc1C,3.16 µM (active),–
COc1ccc(/C(C)=N/NC(=O)c2ccc(CSc3cccc4cccnc34)cc2)cc1OC,11.2 µM (active),–

SMILES,AC50,"activity, negative = inhibition"
COc1ccc(Sc2ccc(NC(=O)c3ccccc3Cl)cc2C#N)cc1,inactive,–
O=C(O)c1cccc2cccc(-c3cccc4cccc(C(=O)O)c34)c12,–,-12.3% [at 2.29 µM]
COC(=O)C/C=C\[C@@H](C)[C@@H](CO)NS(=O)(=O)c1ccc(C)cc1,–,-0.334% [at 11.4 µM]
Cc1nn2c(NCC(C)C)c3c(nc2c1-c1ccccc1)CCC3,2.82 µM (active),–
COc1ccccc1CN(Cc1cc2cc3c(cc2[nH]c1=O)OCCO3)Cc1nnnn1Cc1ccco1,17.8 µM (active),–
NCC(=O)NC1(C(=O)O)CCCC1 (H-Gly-[Ac5c]-OH),–,-5.18% [at 11.4 µM]
CC[C@@]12CCCN3CCc4c(n(c5ccccc45)[C@](O)(C(=O)OC)C1)[C@H]32,inactive,–
CCCc1ncc(C[n+]2ccccc2C)c(N)n1,–,-1.54% [at 25.6 µM]
Cc1cccc(OCCCCCn2ccnc2)c1,0.282 µM (active),–
Cc1cccc(OCC(=O)N2CCC(N3CCCCCC3)CC2)c1,inactive,–
C=CCOc1cccc(CNn2cn[nH]c2=S)c1,3.16 µM (active),–
CCc1cccc2c3c([nH]c12)[C@@](CC)(CC(=O)O)OCC3,–,-10.3% [at 25.6 µM]
Cc1ccc(NC(=O)Cn2nc([N+](=O)[O-])c(Br)c2C)cc1C,12.6 µM (active),–
CCOC(=O)CSc1nnc(CSc2nc3sc4c(c3c(=O)[nH]2)CCCC4)n1-c1ccccc1,14.1 µM (active),–
O=c1oc2cc(Oc3ccc(C(F)(F)F)cc3[N+](=O)[O-])ccc2c2c1CCCC2,inactive,–
CCC(=O)NC(NC(=O)CC)C(Cl)Cl,inactive,–
CC(C)(C)C(=O)OCOC(=O)[C@@H]1N2C(=O)[C@@H](NC(=O)[C@H](N)c3ccccc3)[C@H]2SC1(C)C,–,-6.18% [at 25.6 µM]
Cc1ccc(C(=O)/C=C2\NCC(C)NC2=O)cc1 (stereo unspecified),15.8 µM (active),–
CC(C)OC(=O)CC12CN(C)CC(CC(=O)OC(C)C)(CN(C)C1)C2=O,inactive,–
COc1ccc(OCc2nnc(SCC(=O)N3c4ccccc4Sc4ccc(Cl)cc43)o2)cc1,inactive,–
O=C(Nc1ccccc1)N1CCOCC1,inactive,–
C[N+](C)(C)CCOC(N)=O,inactive,–
O=C(O)NCC1CCCCC1 (tested in a mixture with another compound),–,-10.2% [at 11.4 µM]
CSc1ccc(NC(=O)NCCN2CCc3ccccc3C2)cc1,14.1 µM (active),–
Cc1ccc(C(=O)NNC(=O)C2CCCN(c3ncccn3)C2)cc1 (stereo unspecified),inactive,–
N#C[C@H](Cc1ccc(O)cc1)c1ccc(O)cc1,12.6 µM (active),–

SMILES,AC50,"activity, negative = inhibition"
CCOc1ccc(-c2nn(-c3ccccc3)cc2/C=C(\C#N)S(=O)(=O)c2ccccc2)cc1C,1 µM (active),–
Cc1c(Nc2cc(N3CCCC(C)C3)c3nonc3c2[N+](=O)[O-])c(=O)n(-c2ccccc2)n1C (stereo unspecified),inactive,–
C[C@@H](C(=O)Nc1ccc2ccccc2c1)[C@@H]1C[C@@]1(C)[C@@H](N)c1ccccc1,15.8 µM (active),–
C[C@@H]1c2cccc(O)c2C(O)=C2C(=O)[C@@]3(O)C(O)=C(C(N)=O)C(=O)[C@@H](N(C)C)[C@@H]3[C@@H](O)[C@@H]21,inactive,–
Cc1cccc(Cn2cnc3c(NS(C)(=O)=O)c(C)c(C)cc32)c1,3.16 µM (active),–
CCOC(=O)N/N=C1/C[C@@H](O)[C@@H](O)[C@@H]2[C@@H]3C(=O)N(c4cccc(Oc5ccccc5)c4)C(=O)[C@H]3CC[C@H]12,–,-3.4% [at 11.4 µM]
CC(=O)Nc1ccccc1C(=O)C(=O)O,inactive,–
COc1ccc(C(=O)N2CCC3(CCCN(C(=O)Nc4cccc(F)c4)C3)CC2)cc1,20 µM (active),–
Cc1ccc(OCC(=O)N2CCN(c3ccc([N+](=O)[O-])c(N4CCOCC4)c3)CC2)cc1,inactive,–
Nc1ccccc1Oc1ncc(C(F)(F)F)cc1Cl,2.82 µM (active),–
CN(C)CC[C@H](c1ccc(Cl)cc1)c1ccccn1,inactive,–
O=C1c2ccccc2C(=O)N1CC1c2ccccc2CCN1S(=O)(=O)c1ccccc1 (stereo unspecified),inactive,–
COCCCNCCCCOc1c(Cl)cc(C)cc1Br,0.562 µM (active),–
Cc1noc(C)c1-c1nc(N(C)C)c2ccccc2n1,0.0398 µM (active),–
C=CCn1c(SCC(=O)Nc2ncc(Cc3ccc(Br)cc3)s2)nnc1-c1ccncc1,inactive,–
COc1cccc2c1C(=O)c1c(O)c3c(c(O)c1C2=O)C[C@](O)(C(=O)CO)C[C@H]3O[C@@H]1C[C@H](N)[C@H](O)[C@H](C)O1,inactive,–
Cc1cnn(CCC(=O)NNC(=S)Nc2ccc(F)cc2)c1,inactive,–
Cc1ccc(CSc2nnc(-c3ccncc3)n2CC2CCCO2)cc1 (stereo unspecified),inactive,–
CC1(C)CCCN(C(=O)N2c3ccccc3Sc3ccccc32)C1,inactive,–
Cc1cc(C)c2cc(CN(Cc3nnnn3Cc3ccc(F)cc3)C3CCCC3)c(=O)[nH]c2c1,14.1 µM (active),–
COCCCNC(=O)c1c(N)n(/N=C/c2ccccn2)c2nc3ccccc3nc12,2 µM (active),–
CC1(C)O[C@H]2C[C@@H]3[C@H]4CCC5=CC(=O)CC[C@@]5(C)[C@]4(F)[C@@H](O)C[C@@]3(C)[C@@]2(C(=O)CCl)O1,inactive,–
O=C(CC(=O)c1ccncc1)c1ccccc1,0.1 µM (active),–
O=C1Nc2ccc([N+](=O)[O-])cc2C1(O)N1CCCCCC1 (stereo unspecified),inactive,–
CCN(CC)C(=O)Cn1cnc([N+](=O)[O-])n1,inactive,–
Cc1cc(C)cc(Oc2coc3cc(OC(=O)c4cccs4)ccc3c2=O)c1,2 µM (active),–

SMILES,AC50,"activity, negative = inhibition"
Nc1nnc(C(c2ccccc2)c2ccccc2)s1,inactive,–
CCc1cc2c(=O)c(-c3nc4ccccc4n3C)c(C)oc2c(CN(CC)CC)c1O,inactive,–
NNC(=O)c1nn(-c2ccc(Cl)cc2)ccc1=O,15.8 µM (active),–
C[C@H](NC(=O)c1ccc(Cl)c(Cl)c1)c1ccc(-c2ccccc2)cc1,0.631 µM (active),–
Cc1noc2ncnc(Oc3ccc4ccccc4c3)c12,8.91 µM (active),–
COc1cccc2c(=O)c(C(=O)NCc3cccs3)c[nH]c12,0.631 µM (active),–
c1cncc(-c2cc(-n3ccnc3)ncn2)c1,0.1 µM (active),–
COc1ccc(C(=O)CN2C(=O)NC(C)(c3ccccc3)C2=O)cc1OC (stereo unspecified),inactive,–
COc1ccc(-n2c(=O)c(-c3cccs3)nc3cncnc32)cc1,10 µM (active),–
N#C[C@H]1CN[C@H](N)N[C@@H]1N,–,-11.6% [at 2.29 µM]
O=C(O)c1c(Cl)c(Cl)c(Cl)c(Cl)c1C(=O)Nc1ccc2cn[nH]c2c1,0.2 µM (active),–
FC(F)(F)c1nnc2c(Sc3ccccc3)nc3ccc(Cl)cc3n12,0.708 µM (active),–
CC(C)NC[C@@H](O)COc1ccc(COCCOC(C)C)cc1,inactive,–
COc1ccccc1CNc1ccnc(-c2ccccc2C(F)(F)F)n1,10 µM (active),–
C=C1C(=O)C=C2CN(C(=O)c3ccccc3)[C@@](Cc3ccc(F)cc3)(C(=O)OC)[C@@H]12,15.8 µM (active),–
COC(=O)CC[C@@H](C)[C@H]1CC[C@H]2[C@H]3CC[C@H]4C[C@@H]5CC[C@@]4(C)C3(O5)[C@@H](Br)[C@@H](Br)[C@@]12C,–,-8.93% [at 11.4 µM]
O=C(c1csnn1)N1CCC2(CC1)CN(C(c1ccccc1)c1ccccc1)C2,inactive,–
C[C@@H]1/C=C\CC(=O)OC[C@H](C)C(=O)N2CCC[C@@H]2C(=O)OC1,–,-1.21% [at 11.4 µM]
C#CCSc1nnc(-c2sc(-c3ccccc3)nc2C)n1C,4.47 µM (active),–
CC(C)[C@@H]1NC(=O)[C@H](CCCCN)NC(=O)[C@H](Cc2c[nH]c3ccccc23)NC(=O)[C@H](Cc2ccc(O)cc2)NC(=O)[C@H](C)N(C)C(=O)[C@H](Cc2ccccc2)NC1=O,inactive,–
N#Cc1c(-c2ccccc2)ccnc1Oc1ccccc1,1.12 µM (active),–
c1ccc(C(c2ccccc2)N2CCC3(CCNCC3)CC2)cc1,inactive,–
CC(=O)OC[C@@H]1O[C@H](CCO/N=C\[C@@H](C)[C@H](OCc2ccccc2)C(C)C)C=C[C@@H]1OC(C)=O,–,9.09% [at 11.4 µM]
